# Assay results as given in PMC4336329 (PLoS ONE, 2015).
# Hit rate of the full screen: of about 310,000 compounds, about 14,000 (4.5%) showed an effect of 50% or more. Effects have a minus sign here. The entries come from a sample that favours strong results as a whole.
# Target: human ether-à-go-go-related gene (hERG) potassium channel (human, UniProt Q12809)
# Assay: primary screen, population patch clamp on CHO cells stably expressing hERG; higher = less effect of the substance
# 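Note: peak tail current of the secondary pulse compared with the same well before compound.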
# Sequence of human ether-à-go-go-related gene (hERG) potassium channel (Q12809 whole entry, looked up): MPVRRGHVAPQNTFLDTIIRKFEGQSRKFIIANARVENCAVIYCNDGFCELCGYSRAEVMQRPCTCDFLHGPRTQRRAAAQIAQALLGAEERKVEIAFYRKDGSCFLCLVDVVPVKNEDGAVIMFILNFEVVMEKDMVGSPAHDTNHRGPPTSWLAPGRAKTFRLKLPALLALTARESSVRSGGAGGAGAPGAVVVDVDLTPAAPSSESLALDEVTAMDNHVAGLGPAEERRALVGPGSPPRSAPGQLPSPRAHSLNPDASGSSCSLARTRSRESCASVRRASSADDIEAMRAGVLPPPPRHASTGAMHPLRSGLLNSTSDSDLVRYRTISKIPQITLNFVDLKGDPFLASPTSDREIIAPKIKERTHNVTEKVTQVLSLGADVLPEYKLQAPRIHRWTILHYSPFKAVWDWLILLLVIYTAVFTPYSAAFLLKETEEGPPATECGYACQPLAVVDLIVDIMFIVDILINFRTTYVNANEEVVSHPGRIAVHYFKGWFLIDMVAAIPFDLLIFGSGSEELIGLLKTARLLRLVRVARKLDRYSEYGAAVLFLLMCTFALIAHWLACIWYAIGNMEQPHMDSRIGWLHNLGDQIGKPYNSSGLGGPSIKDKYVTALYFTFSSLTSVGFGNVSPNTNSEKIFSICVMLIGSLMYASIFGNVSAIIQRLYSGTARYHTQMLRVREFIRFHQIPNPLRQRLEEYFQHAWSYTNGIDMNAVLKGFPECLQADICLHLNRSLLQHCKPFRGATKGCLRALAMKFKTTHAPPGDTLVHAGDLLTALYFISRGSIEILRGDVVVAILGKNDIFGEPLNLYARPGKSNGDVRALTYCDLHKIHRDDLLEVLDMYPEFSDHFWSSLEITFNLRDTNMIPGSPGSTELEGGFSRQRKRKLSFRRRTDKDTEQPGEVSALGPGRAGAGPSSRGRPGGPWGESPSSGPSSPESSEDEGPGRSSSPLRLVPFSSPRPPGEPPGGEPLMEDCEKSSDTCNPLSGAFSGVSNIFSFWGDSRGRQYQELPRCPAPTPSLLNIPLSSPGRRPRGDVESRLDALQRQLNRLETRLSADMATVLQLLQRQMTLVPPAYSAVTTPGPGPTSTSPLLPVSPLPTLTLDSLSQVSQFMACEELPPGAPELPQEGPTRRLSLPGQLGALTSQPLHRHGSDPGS
row,Compound,"hERG current change (%, negative = inhibition) at 10uM [%]"
1,c1ccc(C(c2ccccc2)N2CCN(c3ccc4ccccc4n3)CC2)cc1,-3.18
2,O=C(CCNC(=O)c1ccc(Cl)cc1)NCCCN1CCOCC1,4.31
3,CCOc1ccc(-n2c(N)c(C(=O)N3CCN(C)CC3)sc2=S)cc1,-51
4,Cn1c(N2CCCC2)nc2c1c(=O)n(Cc1cccc(F)c1)c(=O)n2C,-19.6
5,Cc1cc(=O)n2nc(N3CCC(C(=O)NCc4ccc(Cl)cc4)CC3)sc2n1,-70
6,COc1cccc(N2CCN(CC(=O)Nc3ccccc3C(=O)NCCc3ccccc3)CC2)c1,89.9
7,O=C(Nc1ccnn1C1CCN(Cc2cccc(OCCO)c2)CC1)C1CCOC1 (stereo not drawn),-2.98
8,COc1ccc(C2CC(c3ccc(F)cc3)n3nc(NS(C)(=O)=O)nc3N2)cc1 (stereo not drawn),8.06
9,COc1ccccc1C(=O)NCCOc1ccc(C)c(C)c1,18.5
10,C=CCOc1ccc(/C=C/C(=O)OCC(=O)N(C)CC(=O)Nc2ccc(F)cc2)cc1,7.74
11,O=C(c1cccc2ccccc12)N1CCN(c2ccccc2F)CC1,-9.72
12,CCC(=O)c1ccc(N2CCCCCC2)c(F)c1,4.04
13,CC1(c2nnc(-c3ccncc3)o2)CC(c2c(Cl)cccc2Cl)=NO1 (stereo not drawn),-69.8
14,COc1ccc(C2SCC(=O)N2c2c(C)n(C)n(-c3ccccc3)c2=O)cc1OC (stereo not drawn),13.6
15,S=C1SCN(Cc2cccnc2)CN1Cc1ccccc1,-54.7
16,CCCN1CCN(S(=O)(=O)c2ccc(-n3cnnn3)cc2)CC1,-28
17,CC(=O)c1ccc(S(=O)(=O)NC2CC(=O)N(c3ccc4c(c3)OCCO4)C2)cc1 (stereo not drawn),5.79
18,C[C@H]1CN=C(Nc2ccccc2)N1CCc1ccccc1,-9.89
19,O=C1CCCC2=C1C(Cc1ccccc1)C1=C(CCCC1=O)O2,-3.32
20,CCOc1ccc(C(=O)CCC(=O)N(CC)CC(=O)Nc2c(F)cccc2F)cc1,-25.6
21,COC(=O)c1sc(NC(=O)c2cnccn2)c(C(=O)OC)c1C,18.7
22,COc1cccc(=O)c2c(C)n(-c3ccc(C(=O)O)cc3)c(C)c12,6.33
23,O=C(/C=C/c1ccc(O)cc1)c1ccc(O)cc1O,9.4

row,Compound,"hERG current change (%, negative = inhibition) at 10uM [%]"
1,CCc1nc(N2CCN(C(C)=O)CC2)c2c3c(sc2n1)CCCC3,-20.1
2,COc1ccc(C(=O)CN2C(=O)c3ccccc3C2=O)cc1,7.16
3,Cc1nnn(-c2nonc2N)c1C(=O)N/N=C/c1cccc2ccccc12,-7.26
4,Cc1cc(C(=O)CN2C(=O)NC3(CCCC3)C2=O)c(C)n1-c1ccc2c(c1)OCO2,-28.5
5,Cc1ccc(C(C)C)c(OCCCN2C(=O)NC(C)(C)C2=O)c1,-14.3
6,COc1ccc(NC(=O)C2CCCN(C)C2)cc1OCC(C)C (stereo not drawn),-1.9
7,COc1ccc(C)cc1NC(=O)c1sc2ncn(CC(=O)N3CCCCC3)c(=O)c2c1C,9.03
8,Cc1nc2c(o1)CCc1ccccc1C2N1CCN(C)CC1.O=C(O)/C=C/C(=O)O (stereo not drawn),-5.58
9,CS(=O)(=O)c1ccc([C@@H](O)[C@@H](CF)NC(=O)C(Cl)Cl)cc1,-5.39
10,CCN(CC)CCCNC(=O)c1c(O)c2cc(F)cc3c2n(c1=O)C(C)CC3.Cl (stereo not drawn),-50.5
11,COc1ccc(/C=N/NC(=O)c2ccc3nc[nH]c3c2)cc1OC,20.7
12,CCn1ncc(CN2CCCC(CNC(=O)c3ccc(F)cc3)C2)c1C (stereo not drawn),-1.04
13,Cc1ccc(C(=O)N2CCCC(CCC(=O)N3CCN(c4ccccn4)CC3)C2)cc1C (stereo not drawn),-34.9
14,Clc1ccc(-c2nnc(-c3ccc(Br)cc3)c(N3CCSCC3)n2)cc1,-11.9
15,CCn1c(=O)c2sccc2n2c(CCCC(=O)NC3CCN(Cc4ccccc4)CC3)nnc12,-6.43
16,COc1ccc(C(CCN2CCOCC2)c2c(O)cc(OC)cc2OC)cc1 (stereo not drawn),-47.1
17,COC(=O)c1c(C)oc2ccc(OC(=O)N3CCOCC3)cc12,-8.62
18,CN(Cc1ccccc1)C1CCCN(C(=O)c2ccc(Cl)s2)C1 (stereo not drawn),-30.4
19,CCOc1ccc(C(=O)NC(=S)Nc2ncccc2C)cc1[N+](=O)[O-],-67.6
20,CC1CC(C)CN(C(=O)CNS(=O)(=O)c2ccc(Br)s2)C1 (stereo not drawn),-1.92
21,COc1ccc(OCC(=O)Nc2ccc(N3CCN(C(=O)c4ccco4)CC3)cc2)cc1,0.974
22,CCOc1cc(CN2CCCC(N3CCc4ccccc4C3)C2)ccc1O (stereo not drawn),-21.4
23,CCOC(=O)Cn1c(=O)n(Cc2ccco2)c(=O)c2ccc(C(=O)NC3CCCC3)cc21,-18.9

row,Compound,"hERG current change (%, negative = inhibition) at 10uM [%]"
1,COc1ccc2cc3cc(C(=O)NCc4ccccn4)oc3nc2c1,12.1
2,CCCc1nc2c([nH]1)c(=O)n(C)c(=O)n2C,15.8
3,CCC(C)c1ccccc1N1CC(C(=O)NCCC2=CCCCC2)CC1=O (stereo not drawn),8.97
4,COc1cccc(C(c2sc3ncnn3c2O)N2CC(C)OC(C)C2)c1 (stereo not drawn),0.441
5,Cc1cc(OCc2cccc(Cl)c2)c(C)cc1CN1CCOCC1,0.275
6,Cn1c(=O)[nH]c(=O)c2c1nc(NCCCO)n2CCCc1ccccc1,-5.36
7,CCS(=O)(=O)N1N=C(c2cccc(NS(C)(=O)=O)c2)CC1c1ccc(C)cc1 (stereo not drawn),-73.9
8,COc1ccc(C2C3CCCCC3(O)CCN2C(=O)c2cccs2)cc1 (stereo not drawn),5.52
9,CC1(C)CC(N2CCN(C(c3ccccc3)c3ccccc3)CC2)=CC(=[N+]2CCCCC2)C1.[I-],-72.1
10,COc1ccc(-n2c(SCC(=O)NNC(=O)c3ccccc3C)nnc2-c2ccncc2)cc1,-7.21
11,COc1ccc([C@H]2CC(=O)C=C(c3cc4ccccc4c4ccccc34)C2)cc1,13.6
12,c1ccc(C2=Nc3cccnc3C(c3ccccc3)=NN2)cc1,15.9
13,NC(=O)CCCn1c(C(=O)c2ccc(Cl)cc2)c2ccc([N+](=O)[O-])cc2[n+]1[O-],-74.1
14,COc1ccccc1NC(=O)c1sc(Cl)nc1C,2.93
15,OC(CNCCNc1ncccc1C(F)(F)F)COc1ccc(F)cc1 (stereo not drawn),-72
16,O=C(NCc1ccc2c(c1)OCO2)c1ccncc1,-12.6
17,CCCC1(C(=O)OCC)NC(c2ccc(N(C)C)cc2)C2C(=O)N(c3ccc(F)cc3)C(=O)C21 (stereo not drawn),-8.18
18,CCOC(=O)CSc1nnc(-c2ccoc2C)n1-c1ccc(C)cc1,-19.3
19,Cc1cccc(-n2cc(CNCCN3CCOC3=O)c(-c3cccc(F)c3)n2)c1,-16.4
20,CCN(CC)CCNCC(O)(c1ccc(Cl)cc1)c1ccc(Cl)cc1,-82.4
21,O=C(CNC(=O)C1COc2ccccc2O1)N/N=C/c1ccc([N+](=O)[O-])cc1 (stereo not drawn),-71.8
22,COc1ccc(N2CC(C(=O)Nc3ccc([N+](=O)[O-])cc3Br)CC2=O)cc1 (stereo not drawn),-69
23,O=C(CSc1ccc(F)cc1)Nc1ccc(N2CCOCC2)c(Cl)c1,-20.3

row,Compound,"hERG current change (%, negative = inhibition) at 10uM [%]"
1,O=C(NCCc1ccccc1)c1ccc(NCC2CCCO2)c([N+](=O)[O-])c1 (stereo not drawn),-68.9
2,Cc1ccc2c(c1)NCCO2,4.46
3,CCCCN(CCCC)CCNC(=O)c1cn(CC)c2ccc(S(=O)(=O)N(C)C3CCCCC3)cc2c1=O,-82.5
4,CCCN1CCN(C(=O)c2nn(-c3ccc(OC)cc3)c(=O)c3c2c2ccccc2n3C)CC1,-3.71
5,Cc1ccc(S(=O)(=O)N2CCN(C(=O)c3c(-c4ccccc4)noc3C)CC2)cc1C,1.83
6,COc1cc(OC)cc(-c2nnc(SCc3ccc(C(=O)O)cc3)o2)c1,-71.6
7,O=C(O)c1ccc(NC(=S)N2CCCCC2)cc1,19.8
8,CNC(=S)N(Cc1ccc(OC)cc1)Cc1cc2cc(C)ccc2[nH]c1=O,18
9,COc1ccccc1C(=O)Nc1ccc2nc3n(c(=O)c2c1)CCCC3,-36.3
10,COc1cc(O)c(C(CC(=O)N2CCCCC2)c2ccc3c(c2)OCO3)c(OC)c1 (stereo not drawn),5.41
11,O=C(NCc1cccnc1)c1cc(Sc2ccccc2Cl)nc2ccccc12,-5.45
12,Cl.OC(COc1ccc(Cl)cc1)CN1CCC(Cc2ccccc2)CC1 (stereo not drawn),-81.4
13,COc1ccc(C(=O)Nc2ccc(Cl)cc2F)cc1S(=O)(=O)N1CCCC1,-48.1
14,Cc1ccccc1OCC(=O)NNC(=O)CN1C(=O)c2ccccc2C1=O,-9.07
15,COc1ccc(C2C3=C(CCCC3=O)Nc3nc(SCc4ccc(C(=O)O)cc4)nn32)cc1OC (stereo not drawn),-3.79
16,O=C(NCCN1CCOCC1)/C(=C/c1ccc(Cl)cc1)NC(=O)c1ccccc1,-76.5
17,O=c1cc(CN2CCN(Cc3ccc(F)cc3)C(CCO)C2)[nH]c2ccccc12 (stereo not drawn),-61.2
18,CCn1cc(C(=O)NCCCN2CCCC2)c(=O)c2cc(S(=O)(=O)N3CCc4ccccc4C3)ccc21,-8.75
19,CN(C)C(=O)c1ccc(NC(=O)c2ccccc2Sc2ccccc2C#N)cc1,1.57
20,Nc1nc(CCl)nc(Nc2ccccc2)n1,20.7
21,CCCCc1c(O)nc2sccn2c1=O,-2
